Results from the supplement of paper PMC10849652.
About 7,900 targets were measured; listed, in parts, are those with a hit and a random draw of the rest. About 0.6% of all pairs of compound and target were hits.

Compound: COC(=O)[C@H](CCSC)NC(=O)C1=C(C=C(C=C1)NC[C@H](CS)N)C2=CC=CC=C2
Assay: log2 fold change, soluble protein after heating vs DMSO (PISA); higher = thermal stabilisation; K562 cells, 10 uM, 30 min; active = over 0.2 and 3.5 SD of the protein, either way, in both replicates (recomputed)
Procedure, shortened: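 Aliquots of K562 cells (2×10^6 cells/mL) treated with 10 μM compound for 30 min were heated for 3 min over 48°C-58°C. After pooling and extraction in PBS with 0.5% NP-40 at 4°C, soluble protein from a 21,000xg, 90 min spin was quantified by TMTpro 16plex LC-MS/MS with channel sums equalised. Thermal stability is expressed against control samples, from duplicates, as a log2 fold change.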

Sequence of UniProt Q15005 (Q15005 whole entry, looked up): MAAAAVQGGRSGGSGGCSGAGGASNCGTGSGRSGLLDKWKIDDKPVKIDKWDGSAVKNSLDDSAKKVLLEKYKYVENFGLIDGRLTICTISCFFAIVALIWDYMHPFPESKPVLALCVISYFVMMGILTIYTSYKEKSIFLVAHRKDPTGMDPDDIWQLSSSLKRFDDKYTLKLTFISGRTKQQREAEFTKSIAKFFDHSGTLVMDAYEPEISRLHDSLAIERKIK
Sequence of UniProt Q8TCT7 (Q8TCT7 whole entry, looked up): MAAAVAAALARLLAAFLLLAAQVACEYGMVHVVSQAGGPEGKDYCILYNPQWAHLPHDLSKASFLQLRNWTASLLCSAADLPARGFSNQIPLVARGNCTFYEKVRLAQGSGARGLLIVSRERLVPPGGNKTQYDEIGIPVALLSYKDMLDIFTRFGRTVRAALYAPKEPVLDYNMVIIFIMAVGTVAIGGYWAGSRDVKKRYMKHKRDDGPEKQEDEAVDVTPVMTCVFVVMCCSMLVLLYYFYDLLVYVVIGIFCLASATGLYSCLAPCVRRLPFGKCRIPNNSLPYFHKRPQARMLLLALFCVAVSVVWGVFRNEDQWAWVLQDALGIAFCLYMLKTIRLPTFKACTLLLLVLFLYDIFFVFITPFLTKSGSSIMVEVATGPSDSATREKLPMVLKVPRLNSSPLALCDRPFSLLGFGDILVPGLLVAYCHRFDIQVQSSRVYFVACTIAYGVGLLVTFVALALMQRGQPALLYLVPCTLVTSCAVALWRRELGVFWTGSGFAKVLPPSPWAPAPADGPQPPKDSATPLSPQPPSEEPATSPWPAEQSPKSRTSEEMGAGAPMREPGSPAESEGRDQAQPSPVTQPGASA
Sequence of UniProt Q9UHD2 (Q9UHD2 whole entry, looked up): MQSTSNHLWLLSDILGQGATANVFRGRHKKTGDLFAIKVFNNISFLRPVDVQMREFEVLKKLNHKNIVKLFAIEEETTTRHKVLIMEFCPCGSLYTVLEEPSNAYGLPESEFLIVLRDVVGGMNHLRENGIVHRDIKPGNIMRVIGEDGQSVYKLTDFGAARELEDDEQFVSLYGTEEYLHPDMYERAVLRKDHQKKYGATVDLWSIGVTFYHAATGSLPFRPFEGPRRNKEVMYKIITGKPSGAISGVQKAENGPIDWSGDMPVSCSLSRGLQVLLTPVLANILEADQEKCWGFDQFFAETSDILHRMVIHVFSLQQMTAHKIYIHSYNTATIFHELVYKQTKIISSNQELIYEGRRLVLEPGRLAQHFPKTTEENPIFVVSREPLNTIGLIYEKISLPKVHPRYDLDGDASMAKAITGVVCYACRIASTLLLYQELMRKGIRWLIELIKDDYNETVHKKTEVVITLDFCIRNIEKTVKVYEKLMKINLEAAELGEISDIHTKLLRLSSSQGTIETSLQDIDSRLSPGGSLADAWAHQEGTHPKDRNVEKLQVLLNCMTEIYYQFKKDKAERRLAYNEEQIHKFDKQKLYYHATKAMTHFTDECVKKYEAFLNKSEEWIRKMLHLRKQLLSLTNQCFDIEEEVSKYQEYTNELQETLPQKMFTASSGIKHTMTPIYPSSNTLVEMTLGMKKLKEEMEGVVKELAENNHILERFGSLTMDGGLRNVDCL
Sequence of UniProt P12931 (P12931 whole entry, looked up): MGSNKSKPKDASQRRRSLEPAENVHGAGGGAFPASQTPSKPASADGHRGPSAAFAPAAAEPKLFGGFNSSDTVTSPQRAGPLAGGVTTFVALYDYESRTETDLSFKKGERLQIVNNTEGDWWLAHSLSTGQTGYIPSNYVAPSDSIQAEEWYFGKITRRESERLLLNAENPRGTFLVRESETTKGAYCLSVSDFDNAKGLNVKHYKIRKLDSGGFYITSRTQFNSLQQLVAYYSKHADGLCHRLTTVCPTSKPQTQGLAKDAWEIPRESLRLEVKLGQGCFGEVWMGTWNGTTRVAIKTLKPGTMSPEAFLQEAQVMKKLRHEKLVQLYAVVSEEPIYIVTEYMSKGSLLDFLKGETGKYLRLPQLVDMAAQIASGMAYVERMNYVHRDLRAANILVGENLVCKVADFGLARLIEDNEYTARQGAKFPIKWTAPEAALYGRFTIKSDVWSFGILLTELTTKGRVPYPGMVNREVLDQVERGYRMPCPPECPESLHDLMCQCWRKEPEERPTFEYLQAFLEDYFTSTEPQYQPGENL
Sequence of UniProt Q9NRS6 (Q9NRS6 whole entry, looked up): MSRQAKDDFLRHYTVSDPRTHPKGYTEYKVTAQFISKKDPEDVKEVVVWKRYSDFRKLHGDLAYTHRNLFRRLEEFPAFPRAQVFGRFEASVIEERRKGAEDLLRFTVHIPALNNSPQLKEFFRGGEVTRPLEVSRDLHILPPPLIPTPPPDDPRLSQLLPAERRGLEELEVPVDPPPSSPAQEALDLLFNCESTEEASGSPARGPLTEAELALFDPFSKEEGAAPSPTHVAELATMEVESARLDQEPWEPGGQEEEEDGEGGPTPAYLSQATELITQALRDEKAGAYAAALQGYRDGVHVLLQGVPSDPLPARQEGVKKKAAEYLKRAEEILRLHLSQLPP
Sequence of UniProt Q96BZ9 (Q96BZ9 whole entry, looked up): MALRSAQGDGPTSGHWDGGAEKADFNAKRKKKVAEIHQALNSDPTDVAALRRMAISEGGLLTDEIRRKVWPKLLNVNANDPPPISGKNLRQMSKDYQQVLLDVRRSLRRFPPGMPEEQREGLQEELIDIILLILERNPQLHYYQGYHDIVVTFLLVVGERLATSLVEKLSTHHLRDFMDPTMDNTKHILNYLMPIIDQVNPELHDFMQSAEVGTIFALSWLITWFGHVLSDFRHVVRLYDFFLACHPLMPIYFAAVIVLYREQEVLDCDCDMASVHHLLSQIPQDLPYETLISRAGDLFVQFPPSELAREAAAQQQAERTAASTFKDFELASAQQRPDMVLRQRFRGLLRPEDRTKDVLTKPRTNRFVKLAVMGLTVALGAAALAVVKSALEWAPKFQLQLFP
Sequence of UniProt Q8N357 (Q8N357 whole entry, looked up): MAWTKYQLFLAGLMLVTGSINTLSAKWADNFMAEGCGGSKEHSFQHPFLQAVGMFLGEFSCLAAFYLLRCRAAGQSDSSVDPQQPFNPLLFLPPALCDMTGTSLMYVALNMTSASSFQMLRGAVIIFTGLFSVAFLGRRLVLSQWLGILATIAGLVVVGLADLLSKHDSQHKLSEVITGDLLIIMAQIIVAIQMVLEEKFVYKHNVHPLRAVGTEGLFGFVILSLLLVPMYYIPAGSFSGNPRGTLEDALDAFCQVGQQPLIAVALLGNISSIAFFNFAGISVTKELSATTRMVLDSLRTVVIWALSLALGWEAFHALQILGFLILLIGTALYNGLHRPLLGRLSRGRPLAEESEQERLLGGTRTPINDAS
Sequence of UniProt Q9Y6I9 (Q9Y6I9 whole entry, looked up): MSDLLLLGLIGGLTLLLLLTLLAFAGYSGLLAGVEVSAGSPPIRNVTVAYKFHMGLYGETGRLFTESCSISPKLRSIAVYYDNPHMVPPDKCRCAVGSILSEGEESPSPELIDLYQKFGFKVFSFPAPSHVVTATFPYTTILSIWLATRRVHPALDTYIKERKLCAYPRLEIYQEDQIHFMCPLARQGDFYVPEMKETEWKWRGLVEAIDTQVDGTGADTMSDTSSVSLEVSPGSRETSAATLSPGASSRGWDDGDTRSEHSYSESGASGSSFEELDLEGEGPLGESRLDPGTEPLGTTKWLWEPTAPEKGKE
Sequence of UniProt Q8N5G0 (Q8N5G0 whole entry, looked up): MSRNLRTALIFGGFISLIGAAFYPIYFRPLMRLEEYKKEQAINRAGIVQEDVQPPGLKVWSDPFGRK
Sequence of UniProt P08579 (P08579 whole entry, looked up): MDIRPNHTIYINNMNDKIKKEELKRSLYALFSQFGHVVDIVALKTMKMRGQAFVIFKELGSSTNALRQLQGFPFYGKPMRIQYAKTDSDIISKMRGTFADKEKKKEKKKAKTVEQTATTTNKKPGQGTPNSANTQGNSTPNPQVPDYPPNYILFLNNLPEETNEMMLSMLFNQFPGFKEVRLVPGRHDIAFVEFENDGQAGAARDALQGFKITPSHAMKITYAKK
Sequence of UniProt Q5VWP2 (Q5VWP2 whole entry, looked up): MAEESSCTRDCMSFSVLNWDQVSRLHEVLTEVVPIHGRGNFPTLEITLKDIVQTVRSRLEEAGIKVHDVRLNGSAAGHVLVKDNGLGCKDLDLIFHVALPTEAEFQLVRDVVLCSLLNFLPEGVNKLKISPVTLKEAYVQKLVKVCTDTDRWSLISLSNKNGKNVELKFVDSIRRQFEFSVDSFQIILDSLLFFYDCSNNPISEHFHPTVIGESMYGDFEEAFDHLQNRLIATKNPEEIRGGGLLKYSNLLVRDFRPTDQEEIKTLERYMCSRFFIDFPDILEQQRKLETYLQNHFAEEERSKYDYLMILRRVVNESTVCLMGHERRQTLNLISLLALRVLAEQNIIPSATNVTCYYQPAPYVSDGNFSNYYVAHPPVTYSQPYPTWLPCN
Sequence of UniProt Q8TC07 (Q8TC07 whole entry, looked up): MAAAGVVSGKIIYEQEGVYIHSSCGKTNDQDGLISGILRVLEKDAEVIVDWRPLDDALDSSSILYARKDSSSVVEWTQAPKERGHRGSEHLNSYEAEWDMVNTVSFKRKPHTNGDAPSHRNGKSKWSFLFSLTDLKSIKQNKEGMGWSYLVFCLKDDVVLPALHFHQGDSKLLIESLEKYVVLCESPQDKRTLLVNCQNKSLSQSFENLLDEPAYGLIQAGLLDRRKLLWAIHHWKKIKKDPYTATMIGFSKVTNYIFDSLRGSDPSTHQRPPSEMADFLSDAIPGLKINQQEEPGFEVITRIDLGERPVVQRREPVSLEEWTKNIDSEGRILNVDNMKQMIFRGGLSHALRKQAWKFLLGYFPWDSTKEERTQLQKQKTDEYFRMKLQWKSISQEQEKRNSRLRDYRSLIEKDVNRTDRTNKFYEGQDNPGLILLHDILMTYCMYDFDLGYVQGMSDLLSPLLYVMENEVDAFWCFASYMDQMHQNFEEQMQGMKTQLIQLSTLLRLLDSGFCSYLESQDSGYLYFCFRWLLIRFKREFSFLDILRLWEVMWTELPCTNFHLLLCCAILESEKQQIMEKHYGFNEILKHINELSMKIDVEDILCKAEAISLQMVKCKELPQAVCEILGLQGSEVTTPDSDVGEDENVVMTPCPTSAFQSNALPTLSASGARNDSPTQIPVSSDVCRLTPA

log2 fold change, inactive:
SYNE2 isoform 2 (UniProt Q8WXH0) -0.006, TBK1 (UniProt Q9UHD2) 0.001, SLC38A7 (UniProt Q9NVC3) -0.261, TENT5C (UniProt Q5VWP2) -0.011, SRXN1 (UniProt Q9BYN0) 0.022, SLC29A3 (UniProt Q9BZD2) 0.055, SMARCE1 (UniProt Q969G3) -0.199, SRC isoform 2 (UniProt P12931) 0.188, SLC39A11 (UniProt Q8N1S5) -0.082, TBC1D15 isoform 3 (UniProt Q8TC07) -0.003, SNX15 (UniProt Q9NRS6) 0.025, SPPL2B (UniProt Q8TCT7) 0.069, SMIM20 isoform 2 (UniProt Q8N5G0) -0.143, SRSF9 (UniProt Q13242) -0.024, SLC35F6 (UniProt Q8N357) 0.007, TBC1D20 isoform 3 (UniProt Q96BZ9) -0.068, TEX264 (UniProt Q9Y6I9) 0.071, SPCS2 (UniProt Q15005) 0.021, TJP1 (UniProt Q07157) -0.056, TACC2 (UniProt O95359) 0.039, SNRPB2 (UniProt P08579) 0.054, STK26 (UniProt Q9P289) 0.054
